# In PubChem BioAssay (NCATS):
# “And” between values parts separate entries of the source, which are not always exact repeats. Identical values can stand only once. Unmarked numbers belong to inactive results. Where a call stands in place of a potency, no number is given. The source made the active and inactive calls. Unless noted, the call rests on the fitted dose curve; in most records, active means well fitted curve in the direction sought with a large enough effect; inconclusive means small, poorly fitted or top-dose-only effect, or another doubt; inactive means no such curve, though single readings can be large; an effect the other way counts as inactive or inconclusive.
# Columns and labels:
# [1] = target: Rap guanine nucleotide exchange factor 4 (Homo sapiens) (UniProt Q8WZA2); assay: Confirmatory qHTS for agonist of cAMP-regulated guanine nucleotide exchange factor 4 (EPAC2) (AID 1645884);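 further: nucleotide exchange releases bodipy-GDP from Rap1 and this lowers its fluorescence; nearly all actives have a fitted effect of over 65% in size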
# [2] = target: Estrogen receptor (Homo sapiens) (UniProt P03372); assay: qHTS assay for small molecule antagonists of estrogen receptor alpha signaling (AID 588513; active means well fitted curve in the direction sought with a large enough effect in the signal ratio, with a control signal flat, not every such curve was filed as active; inconclusive means small, poorly fitted or top-dose-only effect, or effect the other way, or a change in a side signal; inactive means no such curve, though single readings can be large or run the other way; the % refers to the signal ratio; further: potency means the concentration at half of the fitted maximal effect)
# Summary of the method: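 Antagonist-mode qHTS in ER-alpha-UAS-bla HEK 293 cells: compound titration, 0.5nM estradiol for 18 h, CCF4 fluorescence, Hill-derived IC50.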
# [3] = target: Glucocorticoid receptor (Homo sapiens) (UniProt P04150); assay: qHTS assay for small molecule agonists of glucocorticoid receptor signaling (AID 588532; active means well fitted curve in the direction sought with a large enough effect in the signal ratio, with a control signal flat; inconclusive means small, poorly fitted or top-dose-only effect, or a change in a side signal; inactive means no such curve, though single readings can be large or run the other way; the % refers to the signal ratio); conditions: HeLa MMTV-bla, beta-lactamase ratio, agonist, 18 h; active compounds read high; percent of dexamethasone control, DMSO zero
# Summary of the method: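 Titration series, up to 92 uM, applied to GRE-bla HeLa cells for 18 h at 37 C. Detection by CCF4 FRET substrate after 2 h at RT.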
# [4] = target: Vitamin D3 receptor (Homo sapiens) (UniProt P11473); assay: qHTS assay for small molecule antagonists of vitamin D receptor signaling (AID 588541; calls by dose curve;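 further: receptor activated by calcitriol during compound treatment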)
# Summary of the method: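 VDR-UAS-bla HEK293T cells (2000/well, 2% charcoal-stripped FBS) were treated with titrated compounds plus 1-alpha,25-dihydroxyvitamin D3 (50 nM or 3 nM final) for 16 h at 37 C. CCF4 beta-lactamase fluorescence was read; Hill fits gave IC50.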
# [5] = qHTS assay for environmental chemicals that activate the Aryl hydrocarbon Receptor (AhR) signaling pathway (AID 651777); conditions: 1A2-DRE human hepatoma cells, luciferase, 24 h; activation: active compounds read high; further: nearly all actives have a fitted effect of over 15% in size; further: potency means the concentration at half of the fitted maximal effect
# Summary of the method: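 Measured luciferase activity, read 30 min after One-Glo addition at room temperature, from human hepatoma cells bearing a dioxin response element–CYP1A2 promoter reporter and exposed to compound for 24 hr at 37 C.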
# [6] = target: Peroxisome proliferator-activated receptor alpha (Homo sapiens) (UniProt Q07869); assay: qHTS assay for small molecule agonists of the peroxisome proliferator-activated receptor alpha (PPARalpha) signaling pathway (AID 651778); conditions: PathHunter PPARalpha complementation, chemiluminescence, 6 h; active compounds read high
# Summary of the method: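 Cells plated at 2,000/well and held overnight at 37 C, 5% CO2, then compound added by pin tool for 6 hr; after PathHunter detection reagent and 60 min at room temperature, chemiluminescence from enzyme complementation was read.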
# [7] = qHTS assay for small molecule agonists of the antioxidant response element (ARE) signaling pathway measured by Nrf2-dependant transcriptional activity - cell viability counter screen (AID 720653; active means well fitted curve in the direction sought with a large enough effect in the repeat runs; inconclusive means weak or mixed curves; inactive means no such curve, though single readings can be large; an effect the other way counts as inactive or inconclusive); conditions: ARE-bla HepG2 viability, CellTiter-Glo ATP luminescence, 16 h; max response: active compounds read low
# Summary of the method: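 ARE-bla HepG2 cells (2,000/well) rested 5 hrs at 37C/5% CO2, then exposed to compounds in DMSO for 16 hrs. Viability was read in the same wells as intracellular ATP by luminescence, 30 min at room temperature after reagent addition.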
# [8] = target: Luciferin 4-monooxygenase (Photinus pyralis) (UniProt P08659); assay: Biochemical firefly luciferase enzyme assay for NPC (AID 624030);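 further: purified P. pyralis luciferase at 10 nM with luciferin and ATP substrate; nearly all actives have a fitted effect of over 70% in size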
# Summary of the method: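 Counter-screen for direct inhibition of the luciferase enzyme by approved-drug library compounds, run at 10 nM enzyme in 50 mM Tris acetate (final). Luminescence was read within 5 min of enzyme-buffer addition and normalized to PTC124 versus DMSO (0%).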
# [9] = S16 Schwann cell viability assay (CellTiter-Glo assay) (AID 624031);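 further: native untransfected S16 rat Schwann cells; cellular ATP luminescence as a viability measure; nearly all actives have a fitted effect of over 70% in size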
# Summary of the method: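 Rat S16 Schwann cells without reporter constructs received compound or DMSO for 24 h at 37 °C under 5% CO2. Cellular ATP was then quantified by CellTiter-Glo luminescence, with vehicle wells defined as 0% activity and cell-free wells as reference.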
# 3D7 = assay: qHTS profiling for inhibitors of Plasmodium falciparum proliferation (AID 504749); further: nearly all actives have a fitted effect of over 60% in size; further: potency means the concentration at half of the fitted maximal effect; conditions: P. falciparum in erythrocytes, SYBR Green DNA, 72 h; series mostly up to 28.7 µM
# Summary of the method: (§1)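 Quantitative HTS: compounds pinned into medium, infected erythrocytes added (0.3% parasitemia, 2.5% hematocrit), 72 h culture at 37 C under 5% CO2. Saponin/Triton lysis with SYBR Green I, overnight RT, then fluorescence read.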
# CP211 = assay: as above; conditions: P. falciparum in erythrocytes, SYBR Green DNA, 72 h; series mostly up to 28.7 µM
# Summary of the method: as §1
# CP266 = assay: as above; conditions: P. falciparum in erythrocytes, SYBR Green DNA, 72 h; series mostly up to 28.7 µM
# Summary of the method: as §1
# FAB9 = assay: as above; conditions: P. falciparum in erythrocytes, SYBR Green DNA, 72 h; series mostly up to 28.7 µM
# Summary of the method: as §1
# PC15 = assay: as above; conditions: P. falciparum in erythrocytes, SYBR Green DNA, 72 h; series mostly up to 28.7 µM
# Summary of the method: as §1
# PC49 = assay: as above; conditions: P. falciparum in erythrocytes, SYBR Green DNA, 72 h; series mostly up to 28.7 µM
# Summary of the method: as §1
# CP194 = assay: as above; conditions: P. falciparum in erythrocytes, SYBR Green DNA, 72 h; series mostly up to 28.7 µM
# Summary of the method: as §1
# DIV14 = assay: as above; conditions: P. falciparum in erythrocytes, SYBR Green DNA, 72 h; series mostly up to 28.7 µM
# Summary of the method: as §1
# GB4 = assay: as above; conditions: P. falciparum in erythrocytes, SYBR Green DNA, 72 h; series mostly up to 28.7 µM
# Summary of the method: as §1
# PC26 = assay: as above; conditions: P. falciparum in erythrocytes, SYBR Green DNA, 72 h; series mostly up to 28.7 µM
# Summary of the method: as §1
# [10] = Counterscreen qHTS for small molecule stabilizers of the endoplasmic reticulum resident proteome: GLuc-NoTag assay (AID 1508627); further: potency means the concentration at half of the fitted maximal effect
# Summary of the method: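 Secreted GLuc lacking the SERCaMP modification is measured in SH-SY5Y cells exposed to compound for 19 h and then to thapsigargin (100 nM, 4 h) to deplete ER calcium; hits retested at 11 concentrations, up to 76.6 uM.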
# Chain of Luciferin 4-monooxygenase (Photinus pyralis) (P08659 whole entry, looked up): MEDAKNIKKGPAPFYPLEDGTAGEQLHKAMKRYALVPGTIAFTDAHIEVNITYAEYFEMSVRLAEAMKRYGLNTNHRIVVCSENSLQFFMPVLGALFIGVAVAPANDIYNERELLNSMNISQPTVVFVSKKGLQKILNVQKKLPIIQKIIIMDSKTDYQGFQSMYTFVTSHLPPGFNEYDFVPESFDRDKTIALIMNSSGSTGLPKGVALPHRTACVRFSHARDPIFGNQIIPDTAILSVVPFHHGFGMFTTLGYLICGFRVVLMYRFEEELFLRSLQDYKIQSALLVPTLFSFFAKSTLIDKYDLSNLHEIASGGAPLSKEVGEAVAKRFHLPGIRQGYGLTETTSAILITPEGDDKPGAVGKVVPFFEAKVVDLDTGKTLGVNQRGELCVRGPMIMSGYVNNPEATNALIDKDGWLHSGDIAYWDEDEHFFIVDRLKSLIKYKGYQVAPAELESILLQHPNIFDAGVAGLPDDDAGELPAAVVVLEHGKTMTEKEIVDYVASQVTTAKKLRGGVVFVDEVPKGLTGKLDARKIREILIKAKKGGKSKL
# Chain of Glucocorticoid receptor (Homo sapiens) (P04150 whole entry, looked up): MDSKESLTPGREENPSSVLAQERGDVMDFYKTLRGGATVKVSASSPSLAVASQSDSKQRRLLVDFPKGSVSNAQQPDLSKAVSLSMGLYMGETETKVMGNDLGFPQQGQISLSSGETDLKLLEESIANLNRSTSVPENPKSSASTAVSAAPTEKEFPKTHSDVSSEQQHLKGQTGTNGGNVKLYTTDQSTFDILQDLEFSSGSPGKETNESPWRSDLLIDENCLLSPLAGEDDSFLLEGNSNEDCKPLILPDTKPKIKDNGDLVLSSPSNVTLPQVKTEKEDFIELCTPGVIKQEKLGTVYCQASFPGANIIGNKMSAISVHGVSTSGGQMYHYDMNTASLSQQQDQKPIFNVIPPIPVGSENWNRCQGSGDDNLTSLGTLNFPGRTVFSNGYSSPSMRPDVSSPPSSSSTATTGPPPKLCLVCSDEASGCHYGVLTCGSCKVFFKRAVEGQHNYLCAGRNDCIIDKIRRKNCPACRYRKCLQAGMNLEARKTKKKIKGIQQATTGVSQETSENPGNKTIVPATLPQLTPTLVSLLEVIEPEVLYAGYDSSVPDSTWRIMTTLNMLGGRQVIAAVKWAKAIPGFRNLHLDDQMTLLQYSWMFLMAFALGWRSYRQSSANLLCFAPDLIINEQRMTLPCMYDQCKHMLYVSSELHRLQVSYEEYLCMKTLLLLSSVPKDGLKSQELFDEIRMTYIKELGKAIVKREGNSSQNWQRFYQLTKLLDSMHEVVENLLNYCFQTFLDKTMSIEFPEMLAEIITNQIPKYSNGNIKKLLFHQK
# Chain of Peroxisome proliferator-activated receptor alpha (Homo sapiens) (Q07869 whole entry, looked up): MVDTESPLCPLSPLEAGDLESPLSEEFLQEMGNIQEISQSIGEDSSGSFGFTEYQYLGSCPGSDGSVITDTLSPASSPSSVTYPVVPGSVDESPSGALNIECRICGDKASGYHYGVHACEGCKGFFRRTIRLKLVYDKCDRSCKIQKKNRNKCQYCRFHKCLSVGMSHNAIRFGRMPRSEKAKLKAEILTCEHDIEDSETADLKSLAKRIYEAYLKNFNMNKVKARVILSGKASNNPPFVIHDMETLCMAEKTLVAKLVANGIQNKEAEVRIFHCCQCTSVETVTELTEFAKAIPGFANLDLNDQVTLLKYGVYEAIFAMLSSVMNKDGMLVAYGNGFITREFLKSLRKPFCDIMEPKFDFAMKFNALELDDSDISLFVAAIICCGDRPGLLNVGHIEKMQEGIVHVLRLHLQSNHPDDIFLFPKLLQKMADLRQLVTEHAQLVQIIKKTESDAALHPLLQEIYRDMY
# Chain of Vitamin D3 receptor (Homo sapiens) (P11473 whole entry, looked up): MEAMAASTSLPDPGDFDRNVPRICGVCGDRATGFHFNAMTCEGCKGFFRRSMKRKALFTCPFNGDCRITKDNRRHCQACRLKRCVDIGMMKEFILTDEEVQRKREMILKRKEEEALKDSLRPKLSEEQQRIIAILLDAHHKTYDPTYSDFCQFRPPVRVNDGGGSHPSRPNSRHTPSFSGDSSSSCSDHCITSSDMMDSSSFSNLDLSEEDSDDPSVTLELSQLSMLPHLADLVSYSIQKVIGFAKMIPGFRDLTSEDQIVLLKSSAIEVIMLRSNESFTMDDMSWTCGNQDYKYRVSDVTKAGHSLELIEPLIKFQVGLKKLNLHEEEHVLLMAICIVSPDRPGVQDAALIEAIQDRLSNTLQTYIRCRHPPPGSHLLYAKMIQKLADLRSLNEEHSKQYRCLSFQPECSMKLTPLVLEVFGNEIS
# Chain of Rap guanine nucleotide exchange factor 4 (Homo sapiens) (Q8WZA2 whole entry, looked up): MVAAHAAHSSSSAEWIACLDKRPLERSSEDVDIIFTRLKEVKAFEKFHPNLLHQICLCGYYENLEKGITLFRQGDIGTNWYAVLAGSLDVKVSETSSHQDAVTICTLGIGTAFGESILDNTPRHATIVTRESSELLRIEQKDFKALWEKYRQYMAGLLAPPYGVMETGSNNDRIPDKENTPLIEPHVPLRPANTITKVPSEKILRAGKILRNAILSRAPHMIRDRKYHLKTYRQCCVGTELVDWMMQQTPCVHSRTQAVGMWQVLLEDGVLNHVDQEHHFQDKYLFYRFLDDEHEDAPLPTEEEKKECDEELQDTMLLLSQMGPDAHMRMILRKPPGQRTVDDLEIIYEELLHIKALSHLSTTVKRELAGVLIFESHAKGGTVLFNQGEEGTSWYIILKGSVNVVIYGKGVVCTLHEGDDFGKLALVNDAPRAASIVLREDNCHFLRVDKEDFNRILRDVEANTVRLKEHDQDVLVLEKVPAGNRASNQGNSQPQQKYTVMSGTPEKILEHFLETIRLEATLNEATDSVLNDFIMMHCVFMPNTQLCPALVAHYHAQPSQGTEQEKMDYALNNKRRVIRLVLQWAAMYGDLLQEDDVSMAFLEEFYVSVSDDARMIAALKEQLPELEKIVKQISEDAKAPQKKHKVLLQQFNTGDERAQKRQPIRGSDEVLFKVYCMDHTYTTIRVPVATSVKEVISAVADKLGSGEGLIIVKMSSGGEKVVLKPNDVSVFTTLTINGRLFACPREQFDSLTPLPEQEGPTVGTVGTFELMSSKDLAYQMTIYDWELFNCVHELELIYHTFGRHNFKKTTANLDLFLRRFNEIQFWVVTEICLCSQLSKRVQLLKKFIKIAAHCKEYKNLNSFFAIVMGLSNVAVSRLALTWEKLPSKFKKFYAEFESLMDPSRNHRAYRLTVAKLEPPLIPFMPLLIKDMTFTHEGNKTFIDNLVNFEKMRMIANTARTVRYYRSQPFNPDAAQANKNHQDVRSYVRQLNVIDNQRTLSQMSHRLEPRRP
# Chain of Estrogen receptor (Homo sapiens) (P03372 whole entry, looked up): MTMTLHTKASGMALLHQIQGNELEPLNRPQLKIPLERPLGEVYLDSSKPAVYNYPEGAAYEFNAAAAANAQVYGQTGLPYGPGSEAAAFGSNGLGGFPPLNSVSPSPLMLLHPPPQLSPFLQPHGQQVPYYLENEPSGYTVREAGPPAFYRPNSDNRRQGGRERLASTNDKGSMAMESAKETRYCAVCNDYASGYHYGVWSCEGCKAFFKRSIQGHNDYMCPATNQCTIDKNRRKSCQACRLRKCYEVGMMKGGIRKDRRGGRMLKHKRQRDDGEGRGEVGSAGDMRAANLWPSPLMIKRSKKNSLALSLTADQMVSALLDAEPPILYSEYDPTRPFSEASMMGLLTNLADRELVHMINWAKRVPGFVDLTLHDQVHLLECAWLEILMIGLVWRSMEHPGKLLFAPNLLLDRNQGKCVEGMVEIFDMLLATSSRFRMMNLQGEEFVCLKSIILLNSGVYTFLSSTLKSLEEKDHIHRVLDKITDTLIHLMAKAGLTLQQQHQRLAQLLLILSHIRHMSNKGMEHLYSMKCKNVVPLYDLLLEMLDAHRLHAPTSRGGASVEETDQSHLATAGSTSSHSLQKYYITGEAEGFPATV
smiles,measurement,setting,value
C=C(C)CN1CC[C@@]23c4c5ccc(O)c4O[C@H]2c2[nH]c4ccccc4c2C[C@]3(O)[C@@H]1C5,outcome,[1],inactive
Cc1ccc2cc3c(ccc4ccccc43)c3c2c1CC3,Potency,[2],inactive
same,activation,[3],4.51%
same,outcome,[4],inactive
same,Potency,[5],8.91 µM (active)
same,max response,[6],-0.967%
same,max response,[7],-7.15%
CC(C)(c1ccc(OCC2CO2)cc1)c1ccc(OCC2CO2)cc1 (stereo not drawn),Potency,[2],31.6 µM [inconclusive] (active)
same,activation,[3],-1.68% and 2.51%
same,outcome,[4],inactive
same,activation,[5],-0.167% and 1.71%
same,max response,[6],-4.29% and -0.125%
same,max response,[7],-3.1%
CCN1C[C@]2(COC)[C@H](O)C[C@H](OC)[C@]34C1C([C@H](OC)[C@H]23)[C@]1(OC(C)=O)C2[C@@H](OC(=O)c3ccccc3)C(O)(C[C@H]24)[C@@H](OC)[C@@H]1O,Potency,[8],inactive
same,Potency,[9],inactive
same,Potency,3D7,inactive
same,Potency,CP211,inactive
same,Potency,CP266,inactive
same,Potency,FAB9,inactive
same,Potency,PC15,inactive
same,Potency,PC49,inactive
CC(C)[C@@]1(NC(=O)[C@H]2CC3c4cccc5[nH]cc(c45)C[C@H]3N(C)C2)O[C@@]2(O)C3CCCN3C(=O)[C@@H](Cc3ccccc3)N2C1=O (stereo partly drawn),Potency,[8],inactive
same,Potency,3D7,2.24 µM (active)
same,Potency,CP194,6.75 µM (active)
same,Potency,CP211,6.01 µM (active)
same,Potency,CP266,6.01 µM (active)
same,Potency,DIV14,0.953 µM (active)
same,Potency,GB4,3.01 µM (active)
same,Potency,PC15,1.78 µM (active)
same,Potency,PC26,1.51 µM (active)
same,Potency,PC49,3.16 µM (active)
O=C(O)c1ccccc1-c1c2cc(Br)c(=O)cc-2oc2[c]([Hg])c(O)c(Br)cc12,Potency,[9],inactive
same,Potency,CP194,inactive
same,Potency,CP211,inactive
same,Potency,DIV14,inactive
same,Potency,FAB9,inactive
same,Potency,GB4,inactive
same,Potency,PC26,inactive
CC(C)(O)[C@H]1O[C@@H]2CC[C@]3(C)[C@@]4(C)c5[nH]c6ccccc6c5C[C@@H]4CC[C@]3(O)C2=CC1=O,outcome,[1],inactive
CCN(CC)CCO[C@H]1CC[C@@]2(C)C(=CC[C@@H]3[C@H]2CC[C@]2(C)C(=O)CC[C@H]32)C1,Potency,[8],inactive
same,Potency,[9],inactive
same,Potency,[10],25.1 µM (active)
same,Potency,3D7,inactive
same,Potency,CP194,inactive
same,Potency,CP266,inactive
same,Potency,DIV14,inactive
same,Potency,FAB9,inactive
same,Potency,GB4,inactive
same,Potency,PC15,inactive
same,Potency,PC26,inactive
same,Potency,PC49,inactive
CC(C)[C@@]1(NC(=O)[C@@H]2C[C@H]3c4cccc5[nH]cc(c45)C[C@@H]3N(C)C2)O[C@@]2(O)[C@H]3CCCN3C(=O)[C@H](Cc3ccccc3)N2C1=O,Potency,[10],inactive
Fc1ccc(C(OCCN2CCN(C/C=C\c3ccccc3)CC2)c2ccc(F)cc2)cc1,Potency,[10],39.8 µM (active)
